Screening results from PubChem.
Tb PGK inh: T. brucei PGK inhibition; PGK/GAPDH coupled, Kinase-Glo luminescence, 60 min; 380,000 compounds, 0.043% hits; Potency, µM (titrated, usually from 57.5 µM), for inactives: at the top dose activity change, negative = inhibition, hits mostly inhibitors; AID 602233; further: potency means the concentration at half of the fitted maximal effect; nearly all actives have a fitted effect of over 60% in size
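Recombinant glycosomal PGK reaction used 1,3-bisphosphoglycerate generated in-well by GAPDH (100nM final) in 100mM TEA pH 7.6, 5mM MgCl2, 0.01% Tween-20. After 60 minutes at room temperature, ATP was read by Kinase-Glo Plus luminescence end-point.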
PI5P4Ka inh: inhibitors of human PI5P4K alpha. P48426. PI5P4Kalpha enzyme, ADP-Glo luminescence, 60 min; active compounds read low. max response, %. 330,000 compounds, 1.2% hits; active means max response of -50% or lower; inconclusive means between -30% and -50%; inactive means -30% or higher; further: value at the top dose of about 77 µM
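qHTS, 1536-well: enzyme/substrate mix, compound by pin tool, 5 microM ATP final; RT 60 min; ADP-Glo reagents 1 (45 min) then 2 (30 min); luminescence.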
Pin1 inh: inhibitors of human Pin1; Q13526; Pin1 FP peptide displacement, HiFluor488, 10 min; Potency, µM (series often up to 115 µM), for the others: top-dose activity, negative = inhibition, actives largely listed as inhibitors; 390,000 compounds, 0.009% hits; AID 504891; active means well fitted inhibition curve with a large enough effect in the polarisation, with a control signal flat, not every such curve was filed as active; inconclusive means small, poorly fitted or top-dose-only effect, or effect the other way, or a change in a side signal; inactive means no such curve, though single readings can be large or run the other way; the % refers to the polarisation; further: potency means the concentration at half of the fitted maximal effect
Target sequence (Q13526 whole entry, looked up): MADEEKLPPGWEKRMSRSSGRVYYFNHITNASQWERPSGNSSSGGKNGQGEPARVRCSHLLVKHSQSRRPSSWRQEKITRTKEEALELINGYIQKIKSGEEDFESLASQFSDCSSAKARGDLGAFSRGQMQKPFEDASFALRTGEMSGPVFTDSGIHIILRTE
Tb PFK block: blocks T. brucei phosphofructokinase | O15648 | T. brucei PFK, ADP-Glo luminescence | Potency, µM (doses to about 57.5 µM), for inactives: at the highest dose activity, negative = inhibition, hits mostly inhibitors | 330,000 compounds, 0.17% hits;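 further: potency means the concentration at half of the fitted maximal effect; 0% = uninhibited 1x PFK enzyme wells and -100% = no-enzyme wells; nearly all actives have a fitted effect of over 60% in size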
Target sequence (O15648 whole entry, looked up): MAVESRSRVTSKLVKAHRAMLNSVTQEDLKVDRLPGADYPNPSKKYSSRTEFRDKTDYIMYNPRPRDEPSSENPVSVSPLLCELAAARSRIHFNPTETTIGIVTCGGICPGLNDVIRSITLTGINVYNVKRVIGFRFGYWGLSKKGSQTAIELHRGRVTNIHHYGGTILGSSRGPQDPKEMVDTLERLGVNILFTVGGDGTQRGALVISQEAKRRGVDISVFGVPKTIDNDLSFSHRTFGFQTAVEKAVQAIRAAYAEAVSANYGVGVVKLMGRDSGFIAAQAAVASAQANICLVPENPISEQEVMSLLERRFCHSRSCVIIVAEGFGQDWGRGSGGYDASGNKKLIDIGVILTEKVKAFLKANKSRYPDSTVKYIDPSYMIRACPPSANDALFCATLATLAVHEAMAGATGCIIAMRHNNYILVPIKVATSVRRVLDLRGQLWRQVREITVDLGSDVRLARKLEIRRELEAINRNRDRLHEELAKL
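ADP-Glo luminescence quantified ADP after 45 min at room temperature, with 1.25 nM T. brucei PFK, 0.1 mM ATP and 0.5 mM fructose-6-phosphate in pH 8.0 TEA buffer. qHTS titrations up to 57 µM; curves classified by quality.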
PI4K2A block: inhibitors of human PI4K2A; purified PI4K2A, ADP-Glo luminescence, 1 h; active compounds read low; activity change, negative = inhibition, % at 76.9 µM; AID 1346378; Q9BTU6; 420,000 compounds, 0.13% hits; in the data active means activity change below about -50%; inconclusive means mostly about -30% to -49%;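 further: -100% = wells without enzyme as full effect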
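Compounds are screened against recombinant PI4K2A using PI as substrate and ATP, the latter dispensed at 300 microM. Reactions run one hour at ambient temperature before ADP-Glo detection; full inhibition defined by wells lacking enzyme.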
ADP-Glo counter: interferes with ADP-Glo detection without enzyme present | Potency, µM (top dose mostly 76.9 µM), inactives show top-dose activity change, negative = inhibition, actives largely listed as inhibitors | ADP-Glo detection counter-screen, luciferase luminescence, no enzyme | 1,100 tested, under 10 active | shares compounds with PI5P4Ka inh
The depositor's hits bear a star; i = inactive; ? = inconclusive; . = no result given. Shown is part of a subset that was picked to be rich in hits. Unless noted, the call rests on the fitted dose curve; in most records, active means well fitted curve in the direction sought with a large enough effect; inconclusive means small, poorly fitted or top-dose-only effect, or another doubt; inactive means no such curve, though single readings can be large; an effect the other way counts as inactive or inconclusive. Unless noted, on the % scale 0 is the no-effect control and ±100 the full control effect.

SMILES | Tb PGK inh | PI5P4Ka inh | Pin1 inh | Tb PFK block | PI4K2A block | ADP-Glo counter
O=C(NC1CCC1)c1ccc(C#Cc2cccc(F)c2)nc1 | . | . | . | . | -18 | .
COCCn1c(=S)[nH]c2cc(C(=O)NCCc3ccccc3)ccc2c1=O | -10% | -58* | -5% | 16% | -1 | 1%
COc1ccccc1OCC(=O)Nc1ccc2c(c1)OCO2 | 8% | -50* | -22% | -10% | -5 | 0%
CC(NC(=O)CN1c2cccc3cccc(c23)S1(=O)=O)c1ccc(S(N)(=O)=O)cc1 (stereo not drawn) | -1% | -55* | ? | -20% | -13 | 2%
Cc1ccc(Nc2nc(C)c3c(n2)CC(C)CC3=O)c(C)c1 (stereo not drawn) | -3% | 3 | -5% | -1% | 2 | 3%
NC(=O)c1ccsc1NC(=O)COC(=O)c1cnccn1 | -4% | -63* | ? | 0% | 4 | -3%
O=C(CCS(=O)(=O)c1ccc2c(c1)NC(=O)CS2)NCCc1ccc(Cl)cc1 | -9% | -60* | 5% | 4% | -2 | 0%
C[C@H]1[C@@H](NC(=O)Cc2ccsc2)CC[C@@]23CCCN2C(=O)CCC[C@@H]13 | . | . | . | . | 4 | .
COC(=O)[C@]12C[C@H](CC(=O)N3CCN(C(=O)C4CC4)CC3)C(=O)N(CCc3ccc(OC)c(OC)c3)C1=C[C@H](C(C)(C)C)O[C@@H]2C | . | . | . | . | -5 | .
O=C1NC(=S)N/C1=C/c1ccc2c(c1)OCO2 | . | 3 | 14% | 3% | -2 | .
O=c1cc(CSc2ccc(Cl)cc2)nc2nc[nH]n12 | 2% | -67* | 9% | -1% | -7 | -12%
Cc1ccc(-c2csc(NC(=O)c3ccc(F)cc3)c2C(=O)O)cc1 | i | -61* | -16% | -3% | 0 | 1%
COc1cccc2cc(C(C)N(CCCN3CCOCC3)C(=O)Nc3ccccc3)oc12 (stereo not drawn) | 4% | -2 | -4% | 1% | -1 | 0%
O=c1[nH]c(N2CCOCC2)cc2ccccc12 | i | -3 | 2% | . | ? | -5%
N#Cc1ccc(COC(=O)CC(NC(N)=O)c2ccc(Cl)cc2)cc1 (stereo not drawn) | -15% | ? | 0% | 2% | 3 | 4%
Cc1ccc(NS(=O)(=O)c2ccc3c(c2)N(C)CCO3)cc1C | . | . | 4% | . | . | .
O=C(O)COc1ccccc1C(Nc1ccccn1)c1cc(Cl)c2cccnc2c1O (stereo not drawn) | -5% | -72* | . | -9% | -14 | -1%
c1ccc2c(OCCCCN3CCOCC3)cccc2c1 | -10% | -14 | ? | 1% | -1 | 1%
COc1ccc(C(=O)c2sc(Nc3cc(Cl)ccc3C)nc2N)cc1OC | -2% | . | 32% | . | -3 | .
Cc1cc2c(s1)c1cnn(Cc3cccc(C(F)(F)F)c3)c(=O)c1n2C | . | . | 1% | . | . | .
Cc1cnc(C(=O)OCc2nc3ccsc3c(=O)[nH]2)cn1 | -19% | -65* | ? | 0% | -7 | -11%
CN(c1ccccc1C(=O)O)S(=O)(=O)c1ccc2c3c(cccc13)C(=O)N2 | -17% | -56* | -19% | -6% | -9 | -3%
O=C(NC1CC1)C1=C[C@H](c2c[nH]c3ccccc23)C[C@H](OCCCCO)O1 | i | -19 | 19% | 3% | -9 | .
Nc1nc(N)c2c(ccc3c2ccn3Cc2cccc([N+](=O)[O-])c2)n1 | . | -61* | . | . | 6 | 1%
CCCn1c(C)cc(-c2csc(N)n2)c1C | -1% | -58* | ? | 0% | -26 | -8%
SMILES | Tb PGK inh | PI5P4Ka inh | Pin1 inh | Tb PFK block | PI4K2A block | ADP-Glo counter
O=C(CN1CCN(c2ccccc2F)CC1)NCc1ccccc1 | -6% | -14 | 0% | -20% | 4 | 2%
O=C(C1CCCCC1)N1CC(=O)N2CCCc3ccccc3C2C1 (stereo not drawn) | . | . | . | . | -2 | .
c1cc2c(cc1C1=NNC(=NC3CC3)SC1)OCCO2 | 13µM* | -51* | 9% | ? | ? | ?
CN(C)S(=O)(=O)c1ccc(-c2csc(N/N=C/c3ccco3)n2)cc1 | -1% | ? | -1% | 1% | 5 | .
Cc1nnc(-c2ccccc2)nc1N(C)C | 8% | -68* | -8% | -1% | 3 | -2%
CC1=Nn2c(nnc2-c2n[nH]c3c2CCC3)SC1 | 0% | 2 | 0% | -2% | -4 | .
C[C@H]1[C@@H](OC(=O)Nc2ccc(C(F)(F)F)cc2)CC[C@@]23CCCN2C(=O)CCC[C@@H]13 | . | . | . | . | 1 | .
O=C(COC(=O)CCc1nc2ccccc2c(=O)[nH]1)Nc1ccc(Cl)cn1 | 2% | -55* | -1% | 0% | 1 | 1%
CNC(=O)c1nc(C)n(-c2ccc(Cl)cc2Cl)n1 | i | -93* | -12% | 0% | -1 | -7%
O=C(NCCCCc1ccccc1)c1cccc(NC(=O)C2CC2)c1 | -7% | -53* | -10% | . | -5 | -1%
O=C1c2ccccc2NC(c2ccccn2)N1c1ccccc1F (stereo not drawn) | -8% | . | -3% | 1% | 4 | .
NC(=O)c1ccsc1NC(=O)COC(=O)c1ccccn1 | i | -52* | ? | -3% | 13 | -3%
CCCCCCCCN1C(=O)[C@H](CC(=O)NCc2ccc(C)o2)C[C@@]2(C(=O)OC)CC(C)(C)CC=C12 | . | -51* | . | . | -4 | -1%
N#CCC[C@H]1CC[C@]2(CCCN(C(=O)c3ccccc3)C2)O1 | . | . | . | . | 0 | .
Cc1ccc(C)c(NC(=O)CSc2nc(C)cc(=O)[nH]2)c1 | . | . | . | . | -1 | .
CC(=O)O[C@@H]1CC2C3CCc4cc(OC(=O)c5ccccc5)ccc4C3CCC2(C)[C@H]1OC(C)=O (stereo partly drawn) | . | . | . | . | 3 | .
O=C(O)C/C(=C\c1cccc(NC(=O)c2ccccc2Cl)c1)c1nc2ccccc2s1 | -6% | ? | -22% | ? | -13 | .
O=C(Nc1nc2ccc(F)cc2s1)C1CCN(S(=O)(=O)c2cc([N+](=O)[O-])ccc2Cl)CC1 | -4% | ? | -21% | 0% | -19 | .
CCOC(=O)C1CCCN(C(=O)c2ccc(F)c(C)c2)CC1 (stereo not drawn) | . | ? | . | . | -5 | -1%
Nc1nc(Nc2ccccc2)sc1C(=O)c1ccccc1 | 1% | -65* | 6% | -4% | 3 | 4%
